# In PubChem BioAssay:
# Values joined by “and” are separate entries in the source; they are usually repeats but may differ in a detail not shown here. Equal entries are not always repeated. Active and inactive are the calls of the source.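 Rule for the calls, unless noted: active = compounds whose cell count with miR-34 switched on is under 0.7 times the count with it off; inactive = the rest.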
# Experiments:
# [1] = hESC survival regulators, cell-based (AID 493140; call rule not given here;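 note: cells exposed to compounds for four days before counting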); details: human embryonic stem cell survival screen; stronger effect = higher value
# [2] = liver-stage malaria parasite growth inhibition, primary screen, cell-based, HepG2, luciferase luminescence, HepG2 viability (AID 624349; in the data active = parasite load remaining mostly below about 12%, no sharp cut-off; inactive = mostly above about 10%;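 note: 100% = mean of DMSO negative control wells on the same plate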); details: P. berghei liver stage in HepG2, luciferase luminescence, concentration not given here; parasite load remaining: stronger effect = lower value; viability: measured here: HepG2 viability without parasites
# [3] = stimulators of nuclear beta-catenin in C2C12, primary screen, imaging, WNT3A-conditioned medium, mouse C2C12, NPC library (AID 1117326; in the data active = nuclear beta-catenin stimulation mostly above about 4.2%, no sharp cut-off; inactive = mostly below about 10%); details: stronger effect = higher value
# [4] = stimulators of insulin release from INS-1E, primary screen, cell-based, 5 mM glucose, NPC library (AID 1117329;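 active = compound raises insulin release from rat beta cells at 5 mM glucose, no numeric limit stated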); details: rat INS-1E insulin secretion, at 10 µM, stronger effect = higher value
# [5] = growth inhibition of GSK3B-pretreated HCT116 cells – cell-based, CellTiter-Glo, 0.2 to 20 µM (AID 1117336;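 active = compounds lowering colon cancer cell viability after pretreatment blocking the GSK3B kinase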); details: HCT116 viability after GSK3B inhibitor, at 20 µM, stronger effect = higher value
# [6] = inhibition of endothelial tube formation, primary screen, imaging, VEGF stimulated, CD31 staining, tube area, NPC library (AID 1117340;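 active = compound that reduces growth-factor-driven endothelial tube area in a mixed cell culture, no cutoff stated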); details: VEGF-stimulated ADSC/ECFC co-culture, at 10 µM, stronger effect = higher value
# [7] = glucagon-like peptide 1 release enhancers, primary assay, NCI-H716 cell line, NPC library (AID 1117341;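 active = compound raises GLP1 secretion from the human gut endocrine cells, with no numeric limit stated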); details: NCI-H716 cells, at 10 µM, stronger effect = higher value
# [8] = HCT116 colon cancer cell growth inhibition, primary screen, CellTiter-Glo luminescence, NPC library (AID 1117342;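 active = compounds that lower survival of HCT116 colon cancer cells in the luminescence readout, no numeric limit stated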); details: at 20 µM (top of the series)
# [9] = CellTiter-Glo luminescent readout of SW480 viability loss, NPC library primary (AID 1117343;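 active = compounds that lower viability of the colon cancer cells in the luminescence readout, with no numeric limit stated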); details: CellTiter-Glo luminescence; at 20 µM (top of the series) unless noted
# [10] = decreased DLD-1 cellular survival, CellTiter-Glo luminescent readout, NPC compound collection, primary HTS (AID 1117346;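 active = compounds that lower survival of DLD-1 colon cancer cells in the luminescence readout, no cutoff given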); details: DLD-1 viability, CellTiter-Glo luminescence; at 20 µM (top of the series)
# [11] = differential killing of epithelial or mesenchymal cells, primary screen, imaging, PC-3E GFP, TEM4-18 mCherry, co-culture (AID 1345086;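 active = compounds killing one labelled cell type while sparing the other, by normalised counts and ratio limits, not self-fluorescent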;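 for all read-outs here: cells exposed to compound for 72 h before imaging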;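 for red/green cell ratio (normalised): normalised mesenchymal count divided by normalised epithelial count so high means epithelial killing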); details: imaging cell counts, at 1 µM; for red/green cell ratio (normalised): actives lie on both sides, counts scaled to control wells, 1 = unselective
# [12] = sensitizers of A549 cells to miR-34 induction, primary screen, imaging, A549 dox-inducible miR-34, nuclei and caspase counts (AID 1347080); details: A549 miR-34 inducible, Hoechst nuclei count, 48 h
# [13] = survival rescue of mitochondrial mutant cells in low glucose, primary screen, MELAS cybrids, Rieske KO mouse fibroblasts, CellTiter-Glo (AID 1508586;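 active = mean z-score across replicates of 1.96 or higher in either the MELAS or the Rieske mutant cell line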;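 note: z relative to plate mean and SD of compound and empty wells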)
# [14] = molecular target: NAD(+) hydrolase SARM1 (Homo sapiens) (UniProt Q6SZW1); assay: SARM1 TIR NADase inhibitors, cell lysate, NAD-Glo luminescence (AID 1508614;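 active = compound whose remaining NAD level is above about 45 nM, limit read from the data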;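 note: higher remaining NAD means stronger inhibition of SARM1 NADase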); details: SAM-TIR HEK293T lysate NADase, at 1 µM, stronger effect = higher value
# [15] = measured here: epithelial PC-3E GFP cell survival
# [16] = measured here: mesenchymal TEM4-18 mCherry cell survival
# [17] = stronger effect = lower value, cell number ratio, induced over uninduced
# [18] = measured here: relative caspase fold change +Dox/-Dox
# [19] = measured here: total cells with miR-34 induction, stronger effect = lower value
# [20] = measured here: total cells without miR-34 induction
# [21] = MELAS cybrid survival, CellTiter-Glo 48 h, stronger effect = higher value
# [22] = Rieske KO mouse fibroblast survival, CellTiter-Glo 72 h
# Sequence of NAD(+) hydrolase SARM1 (Homo sapiens) (Q6SZW1 whole entry, looked up): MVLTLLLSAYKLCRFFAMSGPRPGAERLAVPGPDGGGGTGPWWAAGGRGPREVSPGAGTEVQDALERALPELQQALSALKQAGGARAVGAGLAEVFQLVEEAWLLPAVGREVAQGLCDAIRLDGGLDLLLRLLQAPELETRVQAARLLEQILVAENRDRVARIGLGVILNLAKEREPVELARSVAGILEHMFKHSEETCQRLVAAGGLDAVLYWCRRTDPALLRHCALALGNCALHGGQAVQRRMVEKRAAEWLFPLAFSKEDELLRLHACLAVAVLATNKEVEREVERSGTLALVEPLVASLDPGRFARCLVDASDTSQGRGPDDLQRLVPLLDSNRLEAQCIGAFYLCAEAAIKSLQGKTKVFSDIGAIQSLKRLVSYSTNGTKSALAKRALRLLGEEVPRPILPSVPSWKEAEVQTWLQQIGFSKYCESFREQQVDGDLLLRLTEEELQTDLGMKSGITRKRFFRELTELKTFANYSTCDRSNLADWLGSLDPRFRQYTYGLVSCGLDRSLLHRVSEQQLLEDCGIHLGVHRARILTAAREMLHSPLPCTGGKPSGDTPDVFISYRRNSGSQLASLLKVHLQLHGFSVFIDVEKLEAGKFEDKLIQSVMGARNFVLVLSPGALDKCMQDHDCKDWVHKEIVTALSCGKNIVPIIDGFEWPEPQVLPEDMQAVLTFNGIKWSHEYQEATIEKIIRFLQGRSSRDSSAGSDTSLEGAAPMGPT
smiles,measurement,setting,value
Cc1cc(=O)oc2cc(O)ccc12,survival,[1],5.33 (inactive)
same,parasite load remaining,[2],118% (inactive)
same,viability,[2],98.7%
same,nuclear beta-catenin stimulation,[3]; at 10 µM,-0.6% (inactive)
same,nuclear beta-catenin stimulation,"[3]; stimulation, at 2 µM",-0.4%
same,insulin secretion stimulation,[4],-1.7% (inactive)
same,viability decrease,[5],-10.2% (inactive)
same,tube area decrease,[6],-7.2% (inactive)
same,GLP1 secretion stimulation,[7],3.1% (inactive)
same,inhibition of viability,[8],13.6% (inactive)
same,viability decrease (inhibition),[9],12.3% (inactive)
same,viability decrease (inhibition),[10],-2.45% (inactive)
same,red/green cell ratio (normalised),[11],0.94 (inactive)
same,normalised cell number,[11]; [15],1.05
same,normalised cell number,[11]; [16],0.99
same,fold change,[12]; [17],0.873 (inactive) and 0.847 (inactive) and 0.939 (inactive)
same,fold change,[12]; [18],1.07 and 1.58 and 0.709
same,cell count,[12]; [19],8530 and 9030 and 8940
same,cell count,[12]; [20],9770 and 10700 and 9520
same,z-score,[13]; [21],-0.289 (inactive) and 0.464 (inactive)
same,z-score,[13]; [22],0.286 and 0.338
same,remaining NAD,[14],10 nM (inactive)
CC(O)CN(CCN(CC(C)O)CC(C)O)CC(C)O (stereo unspecified),nuclear beta-catenin stimulation,[3]; at 10 µM,2% (inactive)
same,nuclear beta-catenin stimulation,"[3]; stimulation, at 2 µM",2.5%
same,insulin secretion stimulation,[4],0.5% (inactive)
same,viability decrease,[5],-38.9% (inactive)
same,tube area decrease,[6],5.2% (inactive)
same,GLP1 secretion stimulation,[7],-4.1% (inactive)
same,inhibition of viability,[8],3.07% (inactive)
same,viability decrease (inhibition),[9],18.9% (inactive)
same,viability decrease (inhibition),[10],-3.8% (inactive)
same,red/green cell ratio (normalised),[11],1.23 (inactive)
same,normalised cell number,[11]; [15],0.98
same,normalised cell number,[11]; [16],1.2
same,fold change,[12]; [17],1.01 (inactive)
same,fold change,[12]; [18],0.821
same,cell count,[12]; [19],9510
same,cell count,[12]; [20],9380
CCN(CC)C(=O)c1ccc(O)c(OC)c1,survival,[1],14.3 (inactive)
same,parasite load remaining,[2],98.8% (inactive) and 82.6% (inactive) and 34.4% (inactive)
same,viability,[2],116% and 78.8% and 105%
same,nuclear beta-catenin stimulation,[3]; at 10 µM,0.4% (inactive)
same,nuclear beta-catenin stimulation,"[3]; stimulation, at 2 µM",-0.5%
same,insulin secretion stimulation,[4],-1.1% (inactive)
same,viability decrease,[5],-5.6% (inactive)
same,tube area decrease,[6],19.7% (inactive)
same,GLP1 secretion stimulation,[7],-0.9% (inactive)
same,inhibition of viability,[8],-33.9% (inactive)
same,viability decrease (inhibition),[9],107% (active)
same,viability decrease (inhibition),[10],-2.25% (inactive)
same,red/green cell ratio (normalised),[11],1.01 (inactive)
same,normalised cell number,[11]; [15],1.04
same,normalised cell number,[11]; [16],1.06
same,fold change,[12]; [17],0.99 (inactive) and 0.899 (inactive) and 0.849 (inactive)
same,fold change,[12]; [18],1.08 and 1.38 and 3.96
same,cell count,[12]; [19],10300 and 8560 and 11800
same,cell count,[12]; [20],10400 and 9520 and 13900
same,z-score,[13]; [21],-0.598 (inactive)
same,z-score,[13]; [22],-0.406
same,remaining NAD,[14],10 nM (inactive)
COc1ccc2[nH]c(S(=O)Cc3ncc(C)c(OC)c3C)nc2n1 (stereo unspecified),parasite load remaining,[2],0.57% (active)
same,viability,[2],93%
same,nuclear beta-catenin stimulation,[3]; at 10 µM,5.2% (inactive)
same,nuclear beta-catenin stimulation,"[3]; stimulation, at 2 µM",-0.9%
same,insulin secretion stimulation,[4],4.2% (inactive)
same,viability decrease,[5],16.5% (inactive)
same,tube area decrease,[6],14.1% (inactive)
same,GLP1 secretion stimulation,[7],4.6% (inactive)
same,inhibition of viability,[8],4.9% (inactive)
same,viability decrease (inhibition),[9],-1.6% (inactive)
same,viability decrease (inhibition),[10],4.3% (inactive)
same,red/green cell ratio (normalised),[11],1.06 (inactive)
same,normalised cell number,[11]; [15],1.01
same,normalised cell number,[11]; [16],1.07
same,fold change,[12]; [17],0.835 (inactive)
same,fold change,[12]; [18],1.32
same,cell count,[12]; [19],8340
same,cell count,[12]; [20],9990
same,z-score,[13]; [21],1.95 (inactive) and 1.02
same,z-score,[13]; [22],0.213 and 2.3
same,remaining NAD,[14],77 nM (active)
